From PubChem
The sample as a whole holds a higher share of hits than the screen did.
Artemis endo inh = inhibitors of human Artemis endonuclease activity. inhibition, % at 10 µM. hit rate 0.78% among 30,000. AID 686954. recombinant Artemis, quenched FAM hairpin cleavage fluorescence. Q96SD1;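 active means at 10 µM dose, at least 30% inhibition, measured as corrected fluorescence normalized to stimulator and neutral control wells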
A number is an active result; – = inactive.

SMILES	Artemis endo inh
COc1ccc(S(=O)(=O)N(C)CC(=O)NCc2cccnc2)cc1	–
CC(c1nnc(SCC(=O)N2CC(=O)Nc3ccccc32)n1Cc1ccccc1)N(C)C (centres undefined)	–
Cc1ccc(S(=O)(=O)N2CCC[C@H]2C(=O)OC(C)C(=O)Nc2ncc(Cl)cc2Cl)cc1 (some centres undefined)	–
COc1ccc(OC)c(NC(=O)CSC2=NCCS2)c1	–
COc1cccc(/C=N/Nc2nc(Nc3ccccc3)nc(-n3nc(C)cc3C)n2)c1O	96
CN(C)S(=O)(=O)c1ccc(NC(=O)COC(=O)c2ccccn2)cc1	–
CN1CCN(C2=CC(=O)OC23CCCCC3)CC1	–
O=C(c1ccccc1)c1cc2ccccc2o1	–
COCCSc1nnc(NC(=O)C(C)(C)C)s1	–
Nc1nc(NC(=O)c2cccc(S(=O)(=O)N3CCCCCC3)c2)nc(-c2ccccc2)n1	–
CC(=O)C(=[N+]=[N-])C(=O)NCc1ccccc1	–
O=C(Cc1cn2ccsc2n1)Nc1nc2c(s1)CN(Cc1ccccc1)CC2	57
CCN1CCc2nc(NC(=O)C(c3ccccc3)c3ccccc3)sc2C1	49
O=C(Nc1nc2n(n1)C(c1ccccc1)C=C(c1ccccc1)N2)c1ccco1 (centres undefined)	–
O=C1C(Nc2ccccc2)=C(N2CCCCC2)C(=O)c2ccccc21	39
COc1ccc(CC(=O)NC2=NCCS2)cc1	–
COc1ccc(C2CC2/C(=N/OC(=O)c2cccs2)c2ccccc2)cc1 (centres undefined)	–
CCOCC(=O)Nc1ccc(S(=O)(=O)NCCc2ccccc2)cc1	–
CCc1noc2c1/C(=N\O)CC(c1ccccc1)C2 (centres undefined)	–
CCn1c(=O)c(C(=O)NCc2ccccn2)c(O)c2ccccc21	–
C/C(CC(=O)Nc1ccccn1)=N\NC(=O)C(=O)Nc1cccc(C)c1	–
COC(=O)C1(c2ccccc2)NC(c2cccs2)C2C(=O)N(c3ccccc3)C(=O)C21 (centres undefined)	–
COc1cc(C)c(Cl)cc1S(=O)(=O)NCC1CCCO1 (centres undefined)	–
Cc1onc(-c2ccccc2)c1C(N)=O	–
O=C1c2ccccc2C(=O)c2c1cccc2N1CCOCC1	–
SMILES	Artemis endo inh
CCCOc1ccc(-c2nnc(N)s2)cc1	–
CCC(CC)C(=O)NC12CC3CC(CC(C3)C1)C2	–
N#Cc1c(N2CCCCC2)nc(N)c2c(N)nc3c(c12)CC(c1ccccc1)O3 (centres undefined)	–
Cn1cc(Cl)c(C(=O)N2CCN(c3ncccn3)CC2)n1	–
O=c1c2ccccc2nc(SCc2cn3ccsc3n2)n1-c1ccc(F)cc1	–
Cc1noc(NC(=O)c2ccccc2)c1C#N	–
O=C(COc1ccc(Br)cc1)N1CCC(c2ccccc2)C1 (centres undefined)	–
Cc1cc(C)n(-c2nc(NCC(C)O)c3c4c(sc3n2)CCCC4)n1 (centres undefined)	39
COc1cccc(C2CC(c3ccc(Cl)cc3Cl)Nc3nc(N)nn32)c1 (centres undefined)	–
CCCCCCn1c(N2CCN(c3cccc(Cl)c3)CC2)nc2c1c(=O)[nH]c(=O)n2C	35
CCOc1ccccc1OCCOc1cccc(C(F)(F)F)c1	–
OCCN1CCN(c2nc(-c3ccccc3)nc3c2oc2ccccc23)CC1	–
Cc1cc(-c2csc(N)n2)c(C)n1C	32
O=C(Cc1ccsc1-c1ccccc1)NO	64
Cc1cc(NS(=O)(=O)c2ccc(NC(=O)CCc3ccccc3)cc2)no1	–
CCOc1ccccc1N1CN(CC)CNC1=S	55
COc1cccc(/C=N/n2c(C)nc3ccccc3c2=O)c1O	–
COc1cccc(/C=N/NC(=O)c2[nH]c(C)c(C(=O)N/N=C/c3cccc(OC)c3O)c2C)c1O	91
N#Cc1c(C(F)(F)F)cc(C2CC2)nc1N1CCCC1	–
CCO/C(C)=N/n1c2nc3ccccc3nc2c2c(=O)n(C3CCCC3)c(C)nc21	–
N#Cc1c(N)n(CCNC(=O)c2ccc(Cl)cc2)c2nc3ccccc3nc12	–
COc1ccc(CCNC(=O)CSc2nc3cc(Cl)ccc3o2)cc1OC	–
O=C(Nc1ccccc1)Nc1ccc(S(=O)(=O)N2CCCCC2)cc1	–
CC(=O)N(/N=C1\Sc2ccccc2C1=O)c1cccc(C)c1	36
O=C(Cc1cn2ccsc2n1)Nc1ccccc1Oc1ccccc1	–
SMILES	Artemis endo inh
COc1ccc(Nc2nc(Nc3ccc(OC)cc3)nc(SC3=NCCS3)n2)cc1	79
COc1ccccc1N1CCN(c2nnc(-c3ccc(F)cc3)c3ccccc23)CC1	–
CC(C)c1nc2sc3c(SCC(=O)NCc4ccco4)ncnc3c2c2c1CCC2	–
CC(C)NC(=O)c1sc2nc3c(c(-c4cccs4)c2c1N)CN(C)CC3	–
COc1ccc(C2CC(c3ccc(Cl)cc3)Nc3nc(NC(=O)c4ccco4)nn32)cc1 (centres undefined)	54
O=C(N/N=C/c1cccc(F)c1)c1cc(-c2ccco2)nc2ccccc12	–
CCOc1ccccc1N1Cc2ccccc2C1	–
Cc1[nH]n2c(=O)c3c(nc2c1-c1ccccc1)CCC3	–
COc1ccc(CCn2c(C)cc3c(c2=O)C(c2ccc4c(c2)OCO4)C(C#N)=C(N)O3)cc1OC (centres undefined)	–
O=C(CCc1nc2ccccc2[nH]1)Nc1ccc2c(c1)OCO2	–
CCOc1ccc2[nH]c(=O)c(CN(CCc3ccccc3)C(=O)c3cnccn3)cc2c1	–
COc1ccccc1NC(=O)c1[nH]c(C)c(C(C)=O)c1C	–
CCOC(=O)C(C)n1ncn2cccc2c1=O (centres undefined)	33
COc1cc(/C=N\NC(=O)Cn2nnc3ccccc32)cc(OC)c1OC	–
O=C1C(N2CCOCC2)=C(n2nnc3ccccc32)C(=O)c2ccccc21	36
O=c1cc(-c2ccccc2)nc2nc(CCc3ccccc3)[nH]n12	–
C=CCOC(=O)C(C#N)c1nc2ccccc2nc1N1CCN(Cc2ccccc2)CC1 (centres undefined)	–
CC(C)(C)c1cc(/C=N/NC(=O)Cc2nc3ccccc3[nH]2)cc(C(C)(C)C)c1O	32
O=C(Nc1ccc2oc(-c3cccc4ccccc34)nc2c1)c1ncn[nH]1	32
CCOC(=O)C(C)n1cnc2c(cnn2-c2ccc(Cl)cc2)c1=O (centres undefined)	–
COc1ccc(CN2C(=O)c3ccccc3C(/C=N\OCc3ccc(C)cc3)C2=O)cc1 (centres undefined)	–
COC(=O)c1cc(Br)c(=O)n(-c2cc(C)on2)c1	–
Cc1nn(C)c(C)c1/C=N/N=C1\CCC2C3CCc4cc(O)ccc4C3CCC12C (centres undefined)	–
CCOC(=O)c1sc(C)c2c(=O)n(CCCN3CCOCC3)cnc12	–
CCOC(=O)c1c(C)[nH]c(C(=O)C(C)OC(=O)c2oc3ccccc3c2COC)c1C (centres undefined)	–
SMILES	Artemis endo inh
COC(=O)c1cc(COc2ccc3c(c2)oc(=O)c2ccccc23)c(C)o1	–
Cc1nc2ccccc2nc1N1CCOCC1	–
O=[N+]([O-])c1cccc(-c2nnn(C34CC5CC(CC(C5)C3)C4)n2)c1	–
COc1ccc(C2C(C(C)=O)=C(O)C(=O)N2c2ccc(Br)cn2)cc1 (centres undefined)	–
O=C1CSC(c2cn(-c3ccccc3)nc2-c2cccs2)N1CC1CCCO1 (centres undefined)	–
c1ccc2c(SCc3cn4cccnc4n3)ncnc2c1	–
N#CC(C#N)=c1ccc2c(c1)NC1(CCCCC1)N=2	–
CCCCN(CC)S(=O)(=O)c1ccc(C(=O)Nc2nnc(-c3ccccc3Cl)o2)cc1	–
O=C(c1cccnc1)N1CCN(c2c(Cl)cccc2[N+](=O)[O-])CC1	–
CCOC(=O)N1CCN(c2nc3ccccc3nc2C(C#N)S(=O)(=O)c2ccc(C)cc2)CC1 (centres undefined)	33
